Test results taken from PubChem BioAssay (EPA / NIEHS).
Results filed as inconclusive are left out. Activity calls are given as the source filed them. The calls were made as follows, unless noted: active = hit-call score of the fitted dose curve at least 0.9, where 1 is the maximum; inactive = score below 0.9.

What was measured:
[1] = molecular target: Glucocorticoid receptor (Homo sapiens) (UniProt P04150); experiment: ATG_GR_TRANS: Attagene TRANS-FACTORIAL HepG2 Assay for human Glucocorticoid Receptor (GR) (AID 2282978; active = hit-call score of the fitted dose curve at least 0.9, where 1 is the maximum;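 also: activators score as hits since higher reporter transcript over DMSO is fitted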); conditions: HepG2 Attagene TRANS GR reporter, mRNA transcription
How it was run: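 Exogenous NR-GAL4 fusion activity was assessed through induced GAL4-UAS reporter transcripts in transfected human HepG2 cells, quantified after 24 h by RT-PCR and fluorescent capillary electrophoresis with DMSO as baseline.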

[2] = molecular target: Oxysterols receptor LXR-beta (Homo sapiens) (UniProt P55055); experiment: ATG_LXRb_TRANS: Attagene TRANS-FACTORIAL HepG2 Assay for human Liver X Receptor beta (LXRb) (AID 2282981; active = hit-call score of the fitted dose curve at least 0.9, where 1 is the maximum); conditions: HepG2 Attagene TRANS GAL4-LXRb reporter, mRNA
How it was run: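 Gain-of-signal mRNA reporter endpoint, DMSO as negative control. Transiently transfected HepG2 cells carrying the NR-Gal4 chimera and GAL4-UAS reporter units were treated 24 h; transcripts quantified by RT-PCR and capillary electrophoresis fluorescence.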

[3] = ATG_M_32_TRANS: Attagene TRANS-FACTORIAL HepG2 Assay for M32 Transcription Factor (Internal Marker) (AID 2282984; active = hit-call score of the fitted dose curve at least 0.9, where 1 is the maximum;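 also: transcript level of a background control reporter unit measured by RT-PCR and capillary electrophoresis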); conditions: HepG2 Attagene TRANS M32 internal marker reporter
How it was run: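 Capillary electrophoresis of 6-FAM-labelled reporter fragments gives the signal; data fitted for gain over DMSO negative control. Source: HepG2 cells bearing transient multiple reporter transcription units, 24 h exposure.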

[4] = molecular target: Nuclear receptor subfamily 4 group A member 2 (Homo sapiens) (UniProt P43354); experiment: ATG_NURR1_TRANS: Attagene TRANS-FACTORIAL HepG2 Assay for human Nuclear Receptor Related Protein 1 (NURR1) (AID 2282985; active = hit-call score of the fitted dose curve at least 0.9, where 1 is the maximum); conditions: HepG2 Attagene TRANS reporter, mRNA readout
How it was run: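 HepG2 / transient MRTU transfection / 24 h compound exposure / RT-PCR + CE fluorescence of reporter mRNA / gain-of-signal vs DMSO.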

[5] = molecular target: Transcriptional activator Myb (Homo sapiens) (UniProt P10242); experiment: ATG_Myb_CIS: Attagene CIS-FACTORIAL HepG2 Assay for human Myeloblastosis (Myb) Proto-Oncogene Transcription Factor (AID 2282986); conditions: HepG2 Attagene CIS-FACTORIAL Myb reporter transcription; actives raise or lower the signal
How it was run: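 In this HepG2 transient-transfection format, cis-regulated reporter mRNA is quantified 24 h post-dosing by RT-PCR with capillary electrophoresis, fitted bidirectionally to DMSO baseline.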

[6] = molecular target: Nuclear respiratory factor 1 (Homo sapiens) (UniProt Q16656); experiment: ATG_NRF1_CIS: Attagene CIS-FACTORIAL HepG2 Assay for human Nuclear Respiratory Factor 1 (NRF1) Orphan Gene (AID 2282987); conditions: HepG2 NRF1 cis-element reporter, Attagene multiplex; actives raise or lower the signal
How it was run: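 Using DMSO as baseline, gain- or loss-of-signal was fitted for reporter mRNA levels in HepG2 cells transiently transfected with cis-regulated reporter units. Samples were taken 24 h after dosing and read by RT-PCR with capillary electrophoresis.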

[7] = molecular target: Myc proto-oncogene protein (Homo sapiens) (UniProt P01106); experiment: ATG_Myc_CIS: Attagene CIS-FACTORIAL HepG2 Assay for human Myelocytomatosis (Myc) Proto-Oncogene Transcription Factor (AID 2282990); conditions: HepG2, Attagene cis-reporter transcription factor activity; actives raise or lower the signal
How it was run: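 Fluorescence intensity of reporter-specific cDNA fragments, separated by capillary electrophoresis, gives the signal. Transfected HepG2 cells carrying cis-promoter reporter constructs are incubated with compound for 24 h; DMSO serves as baseline.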

[8] = ATG_Oct_MLP_CIS: Attagene CIS-FACTORIAL HepG2 Assay for human Octamer-Binding Transcription Factor (Oct) (AID 2282993); conditions: HepG2 Attagene cis-factorial Oct reporter, mRNA; actives raise or lower the signal
How it was run: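 HepG2 cells transiently transfected with cis-element-driven reporter transcription units (endogenous TF activity); 24 h compound exposure. Reporter mRNA quantified by RT-PCR, 6-FAM labelling, HpaI digestion and capillary electrophoresis; bidirectional fit versus DMSO baseline.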

[9] = molecular target: Cellular tumor antigen p53 (Homo sapiens) (UniProt P04637); experiment: ATG_p53_CIS: Attagene CIS-FACTORIAL HepG2 Assay for human p53 Transcription Factor (AID 2282994); conditions: HepG2 p53 cis-element reporter, Attagene mRNA; actives raise or lower the signal
How it was run: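 Using HepG2 hepatoma cells carrying cis-acting multiplexed reporters, mRNA induction is detected after a 24 h exposure. Gain- and loss-of-signal responses are fitted relative to DMSO-treated cells.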

[10] = BSK_3C_TissueFactor: BioMAP Diversity Plus: 3C Assay for Tissue Factor Biomarker Activity (AID 2282997); conditions: BioMAP 3C HUVEC, tissue factor biomarker readout; actives raise or lower the signal
How it was run: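 ELISA read-out of Tissue Factor levels on human umbilical vein endothelium collected 24 h after chemical dosing. Gain or loss of signal was fitted relative to DMSO.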

[11] = BSK_3C_uPAR: BioMAP Diversity Plus: 3C Assay for Urokinase-type plasminogen activator receptor (uPAR) Biomarker Activity (AID 2282998); conditions: BioMAP 3C HUVEC, uPAR biomarker ELISA; actives raise or lower the signal
How it was run: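 Primary human umbilical vein endothelial cells, 3C system; surface uPAR measured by ELISA 24 h after dosing. Cytotoxicity via SRB total protein in parallel cultures; bidirectional fit against DMSO.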

[12] = BSK_3C_VCAM1: BioMAP Diversity Plus: 3C Assay for Vascular cell adhesion molecule 1 (VCAM1) Biomarker Activity (AID 2282999); conditions: BioMAP 3C HUVEC, VCAM1 ELISA, cytokine-stimulated; actives raise or lower the signal
How it was run: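 Human umbilical vein endothelial cells (3C system), biomarker read by ELISA 24 h after dosing; bidirectional fit against DMSO baseline. Cytotoxicity tracked by SRB total-protein staining in parallel cultures at biomarker time.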

[13] = ATG_NF_kB_CIS: Attagene CIS-FACTORIAL HepG2 Assay for human Nuclear Factor Kappa B (NF-kB) (AID 2282991); conditions: HepG2 Attagene cis-factorial NF-kB reporter mRNA; actives raise or lower the signal
How it was run: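 Endpoint from a 52-component multiplexed HepG2 reporter panel: cis-regulated transcription units transiently transfected, 24 h dosing, reporter mRNA quantified by RT-PCR and capillary electrophoresis, scored as increase or decrease against DMSO.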

[14] = molecular target: Hepatocyte nuclear factor 4-alpha (Homo sapiens) (UniProt P41235); experiment: ATG_HNF4a_TRANS: Attagene TRANS-FACTORIAL HepG2 Assay for human Hepatocyte Nuclear Factor 4 alpha (HNF4a) (AID 2282982; active = hit-call score of the fitted dose curve at least 0.9, where 1 is the maximum); conditions: HepG2 HNF4a transactivation reporter, mRNA readout
How it was run: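 Gain-of-signal mRNA induction, relative to DMSO vehicle, was read after 24 h compound treatment of HepG2 cells bearing transfected GAL4-UAS reporters. Detection used RT-PCR, 6-FAM primer extension and capillary electrophoresis.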

[15] = ATG_M_06_TRANS: Attagene TRANS-FACTORIAL HepG2 Assay for M06 Transcription Factor (Internal Marker) (AID 2282983; active = hit-call score of the fitted dose curve at least 0.9, where 1 is the maximum); conditions: HepG2 Attagene TRANS M06 internal marker reporter
How it was run: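 Transfect HepG2 with MRTUs → dose compounds 24 h → isolate RNA, oligo(dT) RT → PCR with reporter primers → 6-FAM primer extension → HpaI digest → CE fragment analysis. Positive direction vs DMSO.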

[16] = ATG_NFI_CIS: Attagene CIS-FACTORIAL HepG2 Assay for human Nuclear Factor I (NFI) (AID 2282989); conditions: HepG2 cis-regulatory reporter, NFI response element transcription; actives raise or lower the signal
How it was run: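 Endogenous TF activity in HepG2 cells transiently transfected with cis-element-driven multiplexed reporter units, read 24 h after dosing. Reporter mRNA quantified by RT-PCR, 6-FAM labelling, HpaI digestion and capillary electrophoresis; bidirectional fit versus DMSO.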

[17] = molecular target: Oxysterols receptor LXR-alpha (Homo sapiens) (UniProt Q13133); experiment: ATG_LXRa_TRANS: Attagene TRANS-FACTORIAL HepG2 Assay for human Liver X Receptor alpha (LXRa) (AID 2282980; active = hit-call score of the fitted dose curve at least 0.9, where 1 is the maximum); conditions: HepG2 Attagene TRANS reporter, LXRa transactivation
How it was run: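 Transfect HepG2 with GAL4-UAS multiplex reporter constructs (TRANS format, chimeric receptor-GAL4); treat 24 h; extract RNA, reverse-transcribe, PCR-amplify, FAM-label, HpaI-digest; resolve fragments by capillary electrophoresis. Upward response vs DMSO.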

Measured: outcome

Glucocorticoid receptor (Homo sapiens), sequence (P04150 whole entry, looked up, the tested form may be a part): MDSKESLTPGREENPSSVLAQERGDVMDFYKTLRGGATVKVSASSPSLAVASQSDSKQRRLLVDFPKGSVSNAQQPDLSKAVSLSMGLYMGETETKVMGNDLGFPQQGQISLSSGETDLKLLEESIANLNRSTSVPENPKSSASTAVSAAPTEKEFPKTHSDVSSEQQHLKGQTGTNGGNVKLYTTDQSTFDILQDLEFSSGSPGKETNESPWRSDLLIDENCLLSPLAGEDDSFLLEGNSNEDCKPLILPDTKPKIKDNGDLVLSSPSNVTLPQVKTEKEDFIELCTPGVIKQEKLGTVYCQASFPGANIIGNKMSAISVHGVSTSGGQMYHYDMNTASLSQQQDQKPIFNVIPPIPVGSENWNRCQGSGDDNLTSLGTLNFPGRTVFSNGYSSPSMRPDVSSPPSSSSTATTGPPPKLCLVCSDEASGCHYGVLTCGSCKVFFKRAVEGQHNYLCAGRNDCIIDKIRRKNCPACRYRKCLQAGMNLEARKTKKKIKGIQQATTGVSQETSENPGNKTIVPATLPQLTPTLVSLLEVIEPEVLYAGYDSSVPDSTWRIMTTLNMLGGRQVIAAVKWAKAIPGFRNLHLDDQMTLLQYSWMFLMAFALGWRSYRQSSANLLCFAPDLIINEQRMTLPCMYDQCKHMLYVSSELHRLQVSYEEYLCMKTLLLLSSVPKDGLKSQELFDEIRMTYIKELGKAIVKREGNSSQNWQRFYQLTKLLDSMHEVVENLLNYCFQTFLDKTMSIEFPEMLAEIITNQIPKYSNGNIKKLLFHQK
Transcriptional activator Myb (Homo sapiens), sequence (P10242 whole entry, looked up): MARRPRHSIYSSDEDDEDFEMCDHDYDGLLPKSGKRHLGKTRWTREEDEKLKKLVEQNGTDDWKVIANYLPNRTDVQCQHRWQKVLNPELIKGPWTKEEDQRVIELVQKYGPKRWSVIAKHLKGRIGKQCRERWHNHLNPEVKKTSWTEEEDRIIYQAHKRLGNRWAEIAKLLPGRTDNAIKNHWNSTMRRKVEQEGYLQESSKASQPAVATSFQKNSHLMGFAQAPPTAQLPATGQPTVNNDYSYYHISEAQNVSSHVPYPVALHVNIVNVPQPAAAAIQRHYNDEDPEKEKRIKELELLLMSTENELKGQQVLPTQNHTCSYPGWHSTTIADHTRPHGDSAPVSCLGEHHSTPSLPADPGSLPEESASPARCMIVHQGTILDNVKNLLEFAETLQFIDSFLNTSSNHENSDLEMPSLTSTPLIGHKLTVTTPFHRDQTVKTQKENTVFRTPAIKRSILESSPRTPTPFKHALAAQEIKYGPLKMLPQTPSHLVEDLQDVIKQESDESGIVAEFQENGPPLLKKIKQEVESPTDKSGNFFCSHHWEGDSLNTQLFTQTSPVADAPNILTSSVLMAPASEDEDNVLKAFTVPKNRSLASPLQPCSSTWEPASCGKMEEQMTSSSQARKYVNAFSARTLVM
Myc proto-oncogene protein (Homo sapiens), sequence (P01106 whole entry, looked up, the tested form may be a part): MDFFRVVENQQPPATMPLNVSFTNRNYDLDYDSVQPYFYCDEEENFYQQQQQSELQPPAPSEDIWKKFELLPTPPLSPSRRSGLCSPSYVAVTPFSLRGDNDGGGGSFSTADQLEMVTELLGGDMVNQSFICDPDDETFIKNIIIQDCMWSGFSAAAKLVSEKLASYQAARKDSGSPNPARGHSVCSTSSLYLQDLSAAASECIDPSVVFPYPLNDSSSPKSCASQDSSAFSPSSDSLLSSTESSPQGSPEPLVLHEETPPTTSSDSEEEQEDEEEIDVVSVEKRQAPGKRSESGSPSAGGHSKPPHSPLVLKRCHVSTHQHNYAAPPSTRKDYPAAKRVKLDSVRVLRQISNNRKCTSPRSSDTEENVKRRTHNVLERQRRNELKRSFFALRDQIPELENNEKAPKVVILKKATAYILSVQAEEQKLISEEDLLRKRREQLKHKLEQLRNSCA
Oxysterols receptor LXR-beta (Homo sapiens), sequence (P55055 whole entry, looked up, the tested form may be a part): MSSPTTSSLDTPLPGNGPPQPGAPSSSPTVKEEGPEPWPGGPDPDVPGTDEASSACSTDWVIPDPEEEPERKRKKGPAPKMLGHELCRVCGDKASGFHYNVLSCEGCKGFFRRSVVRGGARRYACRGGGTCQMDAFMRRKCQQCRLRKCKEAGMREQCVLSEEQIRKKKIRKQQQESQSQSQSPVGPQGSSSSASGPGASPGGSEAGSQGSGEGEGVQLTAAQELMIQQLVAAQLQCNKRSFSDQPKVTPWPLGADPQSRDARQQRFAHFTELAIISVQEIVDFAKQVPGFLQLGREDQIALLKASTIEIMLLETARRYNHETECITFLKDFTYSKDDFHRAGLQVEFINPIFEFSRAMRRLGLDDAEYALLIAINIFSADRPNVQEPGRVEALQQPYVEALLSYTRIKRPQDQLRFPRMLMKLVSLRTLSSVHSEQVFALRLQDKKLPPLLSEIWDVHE
Cellular tumor antigen p53 (Homo sapiens), sequence (P04637 whole entry, looked up): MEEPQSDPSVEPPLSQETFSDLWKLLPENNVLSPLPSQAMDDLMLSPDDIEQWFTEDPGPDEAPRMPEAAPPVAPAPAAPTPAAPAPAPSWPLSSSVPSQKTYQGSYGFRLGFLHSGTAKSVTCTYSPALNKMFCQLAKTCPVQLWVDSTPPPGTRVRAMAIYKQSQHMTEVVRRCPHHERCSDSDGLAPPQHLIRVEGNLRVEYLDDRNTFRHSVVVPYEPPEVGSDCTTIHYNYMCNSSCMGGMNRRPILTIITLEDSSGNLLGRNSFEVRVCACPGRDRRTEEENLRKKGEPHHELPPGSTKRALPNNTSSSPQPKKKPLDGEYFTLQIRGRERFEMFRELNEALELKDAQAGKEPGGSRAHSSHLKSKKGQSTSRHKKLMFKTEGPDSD
Nuclear respiratory factor 1 (Homo sapiens), sequence (Q16656 whole entry, looked up): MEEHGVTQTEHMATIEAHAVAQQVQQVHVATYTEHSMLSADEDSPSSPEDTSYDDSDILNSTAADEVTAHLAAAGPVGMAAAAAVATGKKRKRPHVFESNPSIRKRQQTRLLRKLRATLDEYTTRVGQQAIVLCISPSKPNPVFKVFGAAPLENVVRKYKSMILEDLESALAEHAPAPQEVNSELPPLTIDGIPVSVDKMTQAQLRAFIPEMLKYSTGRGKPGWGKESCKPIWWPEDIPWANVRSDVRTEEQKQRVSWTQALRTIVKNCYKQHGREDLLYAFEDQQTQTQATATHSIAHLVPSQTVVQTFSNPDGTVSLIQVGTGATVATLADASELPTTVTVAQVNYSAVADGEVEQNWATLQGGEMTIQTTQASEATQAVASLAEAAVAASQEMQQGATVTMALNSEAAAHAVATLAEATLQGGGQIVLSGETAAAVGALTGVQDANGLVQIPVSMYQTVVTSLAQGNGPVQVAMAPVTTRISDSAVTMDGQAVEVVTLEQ
Nuclear receptor subfamily 4 group A member 2 (Homo sapiens), sequence (P43354 whole entry, looked up): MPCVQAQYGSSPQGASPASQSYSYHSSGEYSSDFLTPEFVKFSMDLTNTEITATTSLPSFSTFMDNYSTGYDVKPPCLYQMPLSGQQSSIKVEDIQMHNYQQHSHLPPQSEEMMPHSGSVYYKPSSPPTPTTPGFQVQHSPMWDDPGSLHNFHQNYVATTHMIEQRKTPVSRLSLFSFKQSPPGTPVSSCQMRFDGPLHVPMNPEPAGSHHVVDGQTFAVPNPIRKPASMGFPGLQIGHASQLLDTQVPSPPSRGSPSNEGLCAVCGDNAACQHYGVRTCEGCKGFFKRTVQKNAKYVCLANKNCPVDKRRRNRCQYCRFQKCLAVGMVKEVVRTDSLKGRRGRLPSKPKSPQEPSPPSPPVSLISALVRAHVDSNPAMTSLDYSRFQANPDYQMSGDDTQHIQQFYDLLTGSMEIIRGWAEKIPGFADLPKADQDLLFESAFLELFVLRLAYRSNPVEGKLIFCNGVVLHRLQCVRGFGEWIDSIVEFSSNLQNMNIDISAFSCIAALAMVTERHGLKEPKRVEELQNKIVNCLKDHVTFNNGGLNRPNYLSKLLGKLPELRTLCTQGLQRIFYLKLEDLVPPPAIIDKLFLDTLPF
Oxysterols receptor LXR-alpha (Homo sapiens), sequence (Q13133 whole entry, looked up, the tested form may be a part): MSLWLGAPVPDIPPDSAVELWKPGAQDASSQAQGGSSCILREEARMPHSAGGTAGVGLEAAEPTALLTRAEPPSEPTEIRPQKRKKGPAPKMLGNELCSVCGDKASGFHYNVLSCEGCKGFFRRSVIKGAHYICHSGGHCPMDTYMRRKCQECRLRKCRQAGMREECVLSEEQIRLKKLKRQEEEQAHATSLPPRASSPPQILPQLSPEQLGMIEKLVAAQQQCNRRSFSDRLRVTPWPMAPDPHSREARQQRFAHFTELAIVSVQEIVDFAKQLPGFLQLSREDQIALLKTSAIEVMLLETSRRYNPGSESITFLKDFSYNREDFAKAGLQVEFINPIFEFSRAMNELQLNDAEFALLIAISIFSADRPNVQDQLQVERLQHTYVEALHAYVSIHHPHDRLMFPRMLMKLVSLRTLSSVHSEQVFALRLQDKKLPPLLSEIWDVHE
Hepatocyte nuclear factor 4-alpha (Homo sapiens), sequence (P41235 whole entry, looked up, the tested form may be a part): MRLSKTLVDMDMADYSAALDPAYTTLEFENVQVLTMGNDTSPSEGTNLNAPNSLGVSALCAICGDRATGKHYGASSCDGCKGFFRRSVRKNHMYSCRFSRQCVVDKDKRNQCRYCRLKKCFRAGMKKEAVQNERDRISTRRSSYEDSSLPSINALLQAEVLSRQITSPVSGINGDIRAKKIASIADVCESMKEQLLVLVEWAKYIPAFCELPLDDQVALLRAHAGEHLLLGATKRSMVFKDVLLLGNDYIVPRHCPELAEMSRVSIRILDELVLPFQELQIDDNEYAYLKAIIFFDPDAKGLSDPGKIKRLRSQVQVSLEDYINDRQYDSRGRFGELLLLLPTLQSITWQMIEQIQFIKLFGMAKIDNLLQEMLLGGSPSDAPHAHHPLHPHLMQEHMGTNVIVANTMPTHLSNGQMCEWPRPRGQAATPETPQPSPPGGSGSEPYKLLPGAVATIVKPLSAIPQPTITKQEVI

CC(Oc1cccc(Cl)c1)C(=O)O (stereo not drawn)
not listed: [13] | [14] | [15] | [16] | [17]
inactive: all other assays above

COP(=O)(OC)SCn1c(=O)oc2cc(Cl)cnc21
not listed: [3] | [4] | [14] | [15] | [16] | [17]
inactive: all other assays above

CSc1nnc(C(C)(C)C)c(=O)n1N
not listed: [1] | [3] | [7] | [17]
inactive: all other assays above

CCc1cnc(C2=NC(C)(C(C)C)C(=O)N2)c(C(=O)O)c1 (stereo not drawn)
not listed: [3] | [4] | [9] | [13] | [14]
inactive: all other assays above
